Compound activity as filed in PubChem.
GRIN3A LBD mod: modulators (binders) of human NR3A ligand-binding domain; NR3A LBD differential scanning fluorimetry, Tm shift; 0% = protein alone, 100% = glycine-bound protein; Tm shift relative to glycine control, % at 25 µM; actives 2.5% (n = 340,000);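 active = melting temperature shift of at least 10% of the positive control shift, at one fixed dose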
KLK7 zymogen act: proKLK7 (human) activation, primary screen | P49862 | purified proKLK7, EDANS-DABCYL substrate fluorescence; 100% is mature enzyme control, 0% vehicle | activation, % at 7 µM | actives 0.9% (n = 370,000);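 active = activation above the mean of all tested compounds plus 3 SD, computed per campaign excluding outliers beyond control limits, cut at about 13% in these data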
Target sequence (P49862 whole entry, looked up): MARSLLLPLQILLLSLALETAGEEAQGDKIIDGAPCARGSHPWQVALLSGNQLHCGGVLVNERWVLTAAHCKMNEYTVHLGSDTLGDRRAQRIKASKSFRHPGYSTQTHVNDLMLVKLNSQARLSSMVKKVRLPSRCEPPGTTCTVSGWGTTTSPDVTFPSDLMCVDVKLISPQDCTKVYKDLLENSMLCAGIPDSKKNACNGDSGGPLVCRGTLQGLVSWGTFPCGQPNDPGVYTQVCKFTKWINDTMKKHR
ADAM10 inh: ADAM10 inhibition, QFRET primary screen | O14672 | recombinant ADAM10, EDANS/DABCYL FRET peptide cleavage, 3 h | inhibition, % at 7 µM | actives 0.62% (n = 370,000) | AID 720582;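 active = inhibition above a per-campaign cutoff equal to the mean of compounds falling between control-based bounds plus 3 SD, cut at about 20% in these data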;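 note: 0% = DMSO wells while the 100% control is not disclosed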
FAS TE block: blocks the thioesterase domain of human fatty acid synthase; inhibition, % at 15 µM; actives 0.67% (n = 360,000); AID 602261; recombinant FAS-TE, OMFH fluorogenic substrate, fluorescence endpoint;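 active = compounds whose normalised, plate-corrected inhibition of enzyme fluorescence in the single-dose primary screen is 50% or more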;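 note: 0% = DMSO with enzyme and 100% = substrate without enzyme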
ADAM17 inh: inhibitors of human ADAM17; inhibition, % at 6.95 µM; actives 0.83% (n = 370,000); AID 720648; P78536; recombinant ADAM17, EDANS/DABCYL FRET peptide cleavage;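 active = inhibition above the mean of compounds lying between control limits plus 3 SD, set per campaign, cut at about 8.5% in these data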;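 note: 0% = DMSO-only wells as the low control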
An asterisk follows results filed as active; x = no result shown. Rows were chosen to be rich in hits. Some 4.6% of all compounds tested hit in one or more screens of this group.

SMILES	GRIN3A LBD mod	KLK7 zymogen act	ADAM10 inh	FAS TE block	ADAM17 inh
NC(=O)COC(=O)c1cc([N+](=O)[O-])ccc1NCCO	-0.4	0.1	6.0	3.0	-2.5
CCOCC(=O)OCC(=O)NC12CC3CC(CC(C3)C1)C2	-2.5	-0.6	-1.5	-1.6	-6.0
O=C(C(=O)c1cc(Br)ccc1O)c1cc(Br)ccc1O	19.8*	-0.1	-2.1	4.1	1.2
COc1cccc(/C(O)=C/c2nc3ccc(C(=O)NCCc4ccc(Cl)cc4)cc3[nH]c2=O)c1	11.1*	-0.4	-15.3	-27.9	-5.4
Cc1ccc(S(=O)(=O)N2CCCc3nc(-c4ccccc4)ccc32)cc1	x	-0.1	4.4	x	0.8
CC(C)CCn1cnc2c1c(=O)[nH]c(=O)n2Cc1ccccc1	-1.3	0.6	2.9	-2.9	-1.8
O=C(Nc1nc2c(s1)CCCC2)c1ccc(Br)o1	11.3*	0.8	8.5	-2.0	-2.3
CN(C)c1ccc(NC(=O)Nc2cccc(Cl)c2)cc1	22.5*	-0.3	4.3	7.0	5.4
COCCCn1c(SCc2ccccc2)nc2cc(OC)c(OC)cc2c1=N	-7.7	-1.2	-0.1	23.8	-3.1
COc1cc2nc(SCc3ccc(C(F)(F)F)cc3)n(Cc3cccs3)c(=N)c2cc1OC	24.4*	-0.2	-0.5	15.7	-4.1
O=C(CCCc1c[nH]c2ccccc12)NCCc1c[nH]c2ccccc12	15.5*	0.6	19.1	8.0	7.7
CCOC(=O)c1ccc(NC(=O)CSc2nnc(NC(=O)c3ccc(S(=O)(=O)N4CCOCC4)cc3)s2)cc1	37.4*	-0.1	-8.7	-7.2	-4.0
O=C(Nc1ccc2c(c1)oc1ccccc12)c1ccncc1	14.8*	0.1	-125.1	-4.6	-30.7
CN(Cc1c(C(=O)N/N=C/c2cccs2)nnn1-c1nonc1N)c1ccccc1	16.2*	0.3	15.8	11.8	5.0
C[C@H](CO)N1C[C@H](C)[C@@H](CN(C)C(=O)Nc2ccccc2)OCc2cn(nn2)CCCC1=O	x	0.0	-8.4	x	-1.8
COc1ccc(C(=O)Nc2ccc(OC)c([N+](=O)[O-])c2)cc1Br	30.4*	0.8	-0.9	6.2	-1.0
C#CCN(C)S(=O)(=O)c1ccc(N2CCCC2)cc1Br	x	0.4	1.7	x	0.2
O=C(Nc1cccc(Cl)c1)Nc1csc([N+](=O)[O-])c1	31.1*	0.2	13.8	32.8	2.7
CN1C(C(=O)NCc2ccco2)CC2Cn3c(nc4cc5ccccc5cc43)C21 (stereo unspecified)	10.1*	0.5	-20.9	-7.4	-5.5
COc1cc(OC)cc(-c2cc3ccc(OC)cc3cn2)c1	9.0	0.8	-6.0	16.5	-2.3
COC(=O)[C@]12C[C@H](CC(=O)N3CCCCC3)C(=O)N(Cc3cccc4ccccc34)C1=C[C@H](C(C)C)O[C@@H]2C1CC1	x	1.2	9.3	x	1.1
CCOc1cc(CCNC(=O)c2cc3sccc3n2CC)ccc1OC	x	-0.1	3.4	x	0.5
Cc1cc2c(cc1C)CSC(c1c(O)ccc3ccccc13)SC2	27.0*	0.1	-3.6	39.4	-3.7
Cc1ccsc1/C=N/NC(=O)c1nnn(-c2nonc2N)c1C	5.4	-0.1	3.9	-1.1	0.3
CCOc1ccc(NC(=O)CCCN2C(=S)NC(C)(C)CC2C)cc1 (stereo unspecified)	11.9*	0.3	-10.1	-11.1	-5.8
SMILES	GRIN3A LBD mod	KLK7 zymogen act	ADAM10 inh	FAS TE block	ADAM17 inh
COC(=O)c1cc2oc(C)cc2n1CC(=O)N(C)c1ccccc1	10.6*	-0.3	1.4	-4.5	-1.9
OC(c1ccc(Cl)c(F)c1)c1ncc(-c2ccccc2C(F)(F)F)[nH]1 (stereo unspecified)	x	-0.2	6.1	-5.4	6.8
CCOC(=O)c1c(-c2ccccc2)oc2ccc(O)cc12	-13.2	0.9	-11.8	21.9	-7.1
COc1ccc(C(=O)O/N=C(\N)c2ccc(Br)cc2)cc1	20.0*	-0.3	0.8	-0.2	-4.4
O[C@H](COc1cc(F)cc(F)c1)CN1CCC(C(O)(c2ccccc2)c2ccccc2)CC1	x	0.0	4.0	x	-0.2
NC(=O)CSc1nnc(-c2ccco2)n1-c1ccccc1	-1.0	-0.7	8.3	-2.7	0.2
O=C(COC(=O)CCCSc1nc2ccccc2[nH]1)Nc1ccc(Cl)cc1	16.2*	0.4	0.8	6.4	1.2
O=C(Nc1ccc2c(c1)OCO2)N1CCN(S(=O)(=O)c2ccc(Cl)cc2)CC1	-2.5	0.9	0.2	2.4	-2.6
COc1cccc(C(=O)N2CCC(Oc3cccnc3)CC2)c1	x	-0.1	-3.2	x	-2.6
O=C(Nc1cccc(C(=O)Nc2ccc(Br)cc2)c1)c1ccccc1	27.3*	0.5	8.7	5.5	3.2
COc1ccc(C(=O)/C=C/C(=O)N(Cc2ccccc2)C(C(=O)NC2CCCCC2)c2ccncc2)c(O)c1 (stereo unspecified)	17.4*	0.7	-1.1	17.4	1.6
S=C(NCc1ccccc1)NCc1cccc(Cl)c1	-5.1	0.1	10.1	15.2	1.1
CSc1nc2ccc(NC(=O)c3ccc(F)c(F)c3)cc2s1	28.3*	0.6	2.3	13.3	0.8
Oc1ccccc1C1=NN(c2ccccc2)C(c2ccc(F)cc2)C1 (stereo unspecified)	0.6	-0.5	-33.6	23.3	-13.9
CCOC(=O)C1CCN(C(=O)c2ccc(C)c(S(=O)(=O)N3CCCC3)c2)CC1	11.1*	-0.1	-2.5	-1.7	-1.0
O=C(Nc1cccc(NC(=O)c2ccc(-c3cccc(Br)c3)o2)c1)c1ccco1	12.8*	-57.9	-3.7	31.2	4.2
O=[N+]([O-])c1cccc(S(=O)(=O)Nc2ccc(-c3ccc(N4CCCC4)nn3)cc2)c1	31.1*	0.3	-5.6	32.9	-0.1
COc1ccccc1-n1c(SCC(=O)NC2CCS(=O)(=O)C2)nc2cc([N+](=O)[O-])ccc21 (stereo unspecified)	0.1	-0.3	9.7	10.5	0.6
